# Experimental data: the supplement of paper PMC8728848
# The sample as a whole holds a higher share of the strongest signals than the screen did.
# How the values were obtained:
# Assay in all cases: glycan array binding signal (z-score within array); higher = stronger binding
# Conditions in all cases: glycan notation: IUPAC condensed, linker removed
# GlcA(b1-6)Gal = target: GlcA(b1-6)Gal
# Outline: (§1)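 Glycan array binding is given as a within-array Z-score, which can be read as non-binding when negative. The arrays, 3228 of them, came from the Consortium for Functional Glycomics database and were retained only where the protein sequence was available. Z-scores were averaged across arrays of the same protein sequence at different concentrations or buffers and across linkers.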
# [1] = target: GlcNAc(a1-4)Gal(b1-4)GalNAc
# Outline: as §1
# [2] = target: GlcNAc(a1-4)Gal(b1-4)GlcNAc
# Outline: as §1
# [3] = target: GlcNAc(b1-3)Gal(b1-4)GlcNAc(b1-2)[GlcNAc(b1-3)Gal(b1-4)GlcNAc(b1-6)]Man(a1-6)[GlcNAc(b1-3)Gal(b1-4)GlcNAc(b1-2)Man(a1-3)]Man(b1-4)GlcNAc(b1-4)GlcNAc
# Outline: as §1
# [4] = target: GlcNAc(b1-3)Gal(b1-4)GlcNAc(b1-3)Gal(b1-4)GlcNAc(b1-3)Gal(b1-4)GlcNAc(b1-2)[GlcNAc(b1-3)Gal(b1-4)GlcNAc(b1-3)Gal(b1-4)GlcNAc(b1-3)Gal(b1-4)GlcNAc(b1-6)]Man(a1-6)[GlcNAc(b1-3)Gal(b1-4)GlcNAc(b1-3)Gal(b1-4)GlcNAc(b1-3)Gal(b1-4)GlcNAc(b1-2)Man(a1-3)]Man(b1-4)GlcNAc(b1-4)[Fuc(a1-6)]GlcNAc
# Outline: as §1
# [5] = target: GlcNAc(b1-3)Gal(b1-4)GlcNAc(b1-3)Gal(b1-4)GlcNAc(b1-3)Gal(b1-4)GlcNAc(b1-3)Gal(b1-4)GlcNAc(b1-2)Man(a1-3)[GlcNAc(b1-3)Gal(b1-4)GlcNAc(b1-3)Gal(b1-4)GlcNAc(b1-3)Gal(b1-4)GlcNAc(b1-3)Gal(b1-4)GlcNAc(b1-2)Man(a1-6)]Man(b1-4)GlcNAc(b1-4)GlcNAc
# Outline: as §1
# [6] = target: GlcNAc(b1-3)Gal(b1-4)GlcNAc(b1-6)[Gal(b1-3)]GalNAc
# Outline: as §1
# [7] = target: GlcNAc(b1-3)Gal(b1-4)GlcNAc(b1-6)[GlcNAc(b1-3)Gal(b1-3)]GalNAc
# Outline: as §1
# [8] = target: GlcNAc(b1-3)[GlcNAc(b1-6)]Gal(b1-4)GlcNAc
# Outline: as §1
# Kdn(a2-3)Gal(b1-3)GlcNAc = target: Kdn(a2-3)Gal(b1-3)GlcNAc
# Outline: as §1
# [9] = target: Man(a1-2)Man(a1-2)Man(a1-3)Man
# Outline: as §1
# Man(a1-2)Man(a1-3)Man = target: Man(a1-2)Man(a1-3)Man
# Outline: as §1
# [10] = target: Man(a1-3)[Man(a1-6)]Man(b1-4)GlcNAc(b1-4)GlcNAc
# Outline: as §1
# Man(a1-6)Man = target: Man(a1-6)Man
# Outline: as §1
# [11] = target: Neu5Ac(a2-3)Gal(b1-4)GlcNAc(b1-2)Man(a1-3)[Neu5Ac(a2-6)Gal(b1-4)GlcNAc(b1-2)Man(a1-6)]Man(b1-4)GlcNAc(b1-4)GlcNAc
# Outline: as §1
# [12] = target: Neu5Ac(a2-3)Gal(b1-4)GlcNAc(b1-2)[Neu5Ac(a2-3)Gal(b1-4)GlcNAc(b1-6)]Man(a1-6)[Neu5Ac(a2-3)Gal(b1-4)GlcNAc(b1-2)Man(a1-3)][GlcNAc(b1-4)]Man(b1-4)GlcNAc(b1-4)GlcNAc
# Outline: as §1
# [13] = target: Neu5Ac(a2-3)Gal(b1-4)GlcNAc(b1-3)Gal(b1-4)GlcNAc(b1-3)Gal(b1-4)GlcNAc(b1-2)Man(a1-3)[Neu5Ac(a2-3)Gal(b1-4)GlcNAc(b1-3)Gal(b1-4)GlcNAc(b1-3)Gal(b1-4)GlcNAc(b1-2)Man(a1-6)]GalNAc
# Outline: as §1
# [14] = target: Neu5Ac(a2-3)Gal(b1-4)GlcNAc(b1-3)Gal(b1-4)GlcNAc(b1-6)[Gal(b1-3)]GalNAc
# Outline: as §1
# [15] = target: Neu5Ac(a2-3)Gal(b1-4)[Fuc(a1-3)]GlcNAc(b1-3)Gal
# Outline: as §1
# [16] = target: Neu5Ac(a2-3)Gal(b1-4)[Fuc(a1-3)]GlcNAc(b1-3)GalNAc
# Outline: as §1
# [17] = target: Neu5Ac(a2-6)Gal(b1-3)GlcNAc(b1-3)[Gal(b1-4)GlcNAc(b1-6)]Gal(b1-4)Glc
# Outline: as §1
# Neu5Ac(a2-6)Gal(b1-4)Glc = target: Neu5Ac(a2-6)Gal(b1-4)Glc
# Outline: as §1
# [18] = target: Neu5Ac(a2-6)Gal(b1-4)GlcNAc(b1-2)Man(a1-3)[Neu5Ac(a2-6)Gal(b1-4)GlcNAc(b1-2)Man(a1-6)]Man(b1-4)GlcNAc(b1-4)GlcNAc
# Outline: as §1
# [19] = target: Neu5Ac(a2-6)Gal(b1-4)GlcNAc(b1-3)Gal(b1-4)GlcNAc(b1-3)Gal(b1-4)GlcNAc(b1-2)Man(a1-3)[Neu5Ac(a2-6)Gal(b1-4)GlcNAc(b1-3)Gal(b1-4)GlcNAc(b1-3)Gal(b1-4)GlcNAc(b1-2)Man(a1-6)]GalNAc
# Outline: as §1
# Neu5Ac(a2-6)GalNAc = target: Neu5Ac(a2-6)GalNAc
# Outline: as §1
# [20] = target: Neu5Ac(a2-6)GalNAc(b1-4)GlcNAc
# Outline: as §1
# [21] = target: Neu5Ac(a2-8)Neu5Gc(a2-3)Gal(b1-4)GlcNAc
# Outline: as §1
# [22] = target: Neu5Ac9Ac(a2-6)Gal(b1-4)GlcNAc
# Outline: as §1
binder,measurement,setting,value
PX14343G-pdi-535-24-535 (Parabacteroides distasonis) (protein) LDTVPKDQLAPSTTWQTEADAKGFIVGCYKDLLDGNTLLYLDCGSDIGYNNFPWEGFRPWGDGSLSSSNPGQILYDYKSIRKANTFLENVDKVTFSSDAVKANYVAQAKAIRAYKYFLMNWWYGGVPIISSYSSADEAKVERNTEQEVRDYIAKDLDEALAGIAEAPEARGYIAKGAVLAIKMREALYYGDWQKAKDAAKAIIDLKQYELDPDYTNLFKVSGVDSKEIILADQNIETLDGLGTIGQMYNNVDQGWSSIVPTQNLVDMYEMSDGLTKEESKTYDAKHPFANRDPRMAMTILYPGRDWRGDVLNTLDEKLQDGTVNKNFPTYTDNASKSALTWAKYLDPMDQYGDVWSSGACPIVFRYAEVLLTYAEAANELSGPSDEIYGYLNQIRQRVGMGEVDKAKYGTKDKLRELIRRERTVELAGEGLRRADIVRWQEDGKMLAEKVMNGDLLRVTGTINYGESEPTKRAEITGTAVIETRQFSSRNRYLPIPQTSMDKNPNLKQNPGY,glycan array binding signal (z-score),GlcA(b1-6)Gal,-0.046
same,glycan array binding signal (z-score),[1],-1.02
same,glycan array binding signal (z-score),[2],2.04
same,glycan array binding signal (z-score),[3],2.37
same,glycan array binding signal (z-score),[4],0.865
same,glycan array binding signal (z-score),[5],0.208
same,glycan array binding signal (z-score),[6],-1.23
same,glycan array binding signal (z-score),[7],0.869
same,glycan array binding signal (z-score),[8],1
same,glycan array binding signal (z-score),Kdn(a2-3)Gal(b1-3)GlcNAc,0.143
same,glycan array binding signal (z-score),[9],0.086
same,glycan array binding signal (z-score),Man(a1-2)Man(a1-3)Man,-0.387
same,glycan array binding signal (z-score),[10],-0.762
same,glycan array binding signal (z-score),Man(a1-6)Man,2.08
same,glycan array binding signal (z-score),[11],-0.159
same,glycan array binding signal (z-score),[12],-0.038
same,glycan array binding signal (z-score),[13],2
same,glycan array binding signal (z-score),[14],1.55
same,glycan array binding signal (z-score),[15],-0.539
same,glycan array binding signal (z-score),[16],0.588
same,glycan array binding signal (z-score),[17],-0.502
same,glycan array binding signal (z-score),Neu5Ac(a2-6)Gal(b1-4)Glc,-0.218
same,glycan array binding signal (z-score),[18],-0.872
same,glycan array binding signal (z-score),[19],1.49
same,glycan array binding signal (z-score),Neu5Ac(a2-6)GalNAc,-0.874
same,glycan array binding signal (z-score),[20],-0.103
same,glycan array binding signal (z-score),[21],16.3
same,glycan array binding signal (z-score),[22],0.187
